Source: PubChem BioAssay (NCATS)
Inconclusive results are not listed. The source made the active and inactive calls. Calls follow the shape of the dose curve; as a rule, active = well fitted curve in the direction sought with a large enough effect; inconclusive = small, poorly fitted or top-dose-only effect, or another doubt; inactive = no such curve, though single readings can be large; an effect the other way counts as inactive or inconclusive.

Key:
[1] = qHTS of pediatric cancer cell lines to identify multiple opportunities for drug repurposing: Primary screen for MG 63 (6-TG R) cells (AID 1347105); conditions: MG 63 (6-TG R) viability, CellTiter-Glo, 48 h; series mostly up to 46 µM; also: nearly all actives have a fitted effect of over 50% in size
How it was run: (§1)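 Viability was measured as metabolically active cells after 48 hours of treatment, read by CellTiter-Glo luminescence. Compounds were tested at multiple final concentrations, giving concentration-response curves.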

[2] = qHTS of pediatric cancer cell lines to identify multiple opportunities for drug repurposing: Primary screen for Rh30 cells (AID 1347107); conditions: Rh30 rhabdomyosarcoma viability, CellTiter-Glo luminescence, 48 h; series mostly up to 46 µM; also: nearly all actives have a fitted effect of over 75% in size
How it was run: (§2)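 Cells (500-1,000/well) in growth media were settled 5 h at 37 degrees C, then given compounds for 48 h. Viability was read as CellTiter-Glo luminescence. Primary runs used MIPE at 11 points (0.78 nM-46 µM) and NPC at 8 points (0.59 nM-46 µM); follow-ups used 11 points.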

[3] = qHTS of pediatric cancer cell lines to identify multiple opportunities for drug repurposing: Primary screen for Rh41 cells (AID 1347108); conditions: Rh41 rhabdomyosarcoma viability, CellTiter-Glo luminescence, 48 h; series mostly up to 46 µM; also: nearly all actives have a fitted effect of over 70% in size
How it was run: as §1

[4] = qHTS of pediatric cancer cell lines to identify multiple opportunities for drug repurposing: Confirmatory screen for A673 cells (AID 1347110); conditions: A673 Ewing sarcoma cell viability; series mostly up to 45.9 µM;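 also: cells exposed to compound for 48 h before the viability read; nearly all actives have a fitted effect of over 65% in size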
How it was run: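 qHTS titration format: primary MIPE 0.78 nM-46 µM (11 pts), NPC 0.59 nM-46 µM; confirmation 11 pts. 48 h, CTG luminescence.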

[5] = qHTS of pediatric cancer cell lines to identify multiple opportunities for drug repurposing: Confirmatory screen for BT-12 cells (AID 1347112); conditions: BT-12 rhabdoid tumor cells, viability; series mostly up to 45.9 µM; also: nearly all actives have a fitted effect of over 55% in size
How it was run: as §2

[6] = qHTS of pediatric cancer cell lines to identify multiple opportunities for drug repurposing: Confirmatory screen for LAN-5 cells (AID 1347113); conditions: LAN-5 neuroblastoma cell viability; series mostly up to 45.9 µM; also: nearly all actives have a fitted effect of over 65% in size
How it was run: as §2

[7] = qHTS of pediatric cancer cell lines to identify multiple opportunities for drug repurposing: Confirmatory screen for DAOY cells (AID 1347114); conditions: DAOY medulloblastoma cells viability, cytotoxicity qHTS; series mostly up to 45.9 µM; also: nearly all actives have a fitted effect of over 65% in size
How it was run: (§3)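 Viability measured as metabolically active cells via CellTiter-Glo luminescence following 48 hours of compound exposure, 11-point dilutions in confirmatory testing. 500-1,000 cells/well plated 5 hours before dosing; controls were DMSO and 2.3 µM bortezomib.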

[8] = qHTS of pediatric cancer cell lines to identify multiple opportunities for drug repurposing: Confirmatory screen for NB-EBc1 cells (AID 1347115); conditions: NB-EBc1 neuroblastoma cells, viability (cytotoxicity); series mostly up to 45.9 µM;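 also: cells exposed to compound for 48 h before the viability read; nearly all actives have a fitted effect of over 45% in size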
How it was run: as §2

[9] = qHTS of pediatric cancer cell lines to identify multiple opportunities for drug repurposing: Confirmatory screen for SJ-GBM2 cells (AID 1347116); conditions: SJ-GBM2 glioblastoma cells, viability; series mostly up to 45.9 µM; also: nearly all actives have a fitted effect of over 60% in size
How it was run: as §3

[10] = qHTS of pediatric cancer cell lines to identify multiple opportunities for drug repurposing: Primary screen for control Hh wild type fibroblast cells (AID 1347106); conditions: Hh wild-type fibroblast viability, CellTiter-Glo luminescence, 48 h; series mostly up to 46 µM; also: nearly all actives have a fitted effect of over 55% in size
How it was run: as §2

Measured: Potency
Potency is read from the fitted curve at half-maximal effect.

CC1=C(O)C(=O)C=C2C1=CC=C1[C@@]2(C)CC[C@@]2(C)[C@@H]3C[C@](C)(C(=O)O)CC[C@]3(C)CC[C@]12C
active: [1] 935 nM | [2] 4690 nM | [3] 1480 nM | [4] 1310 nM | [5] 3290 nM | [6] 1850 nM | [7] 1650 nM | [8] 2610 nM | [9] 2610 nM

CO[C@H]1CCC(O[C@H]2C[C@H]([C@]3(C)CC[C@]4(C[C@H](O)[C@@H](C)[C@@H]([C@@H](C)C=C(C)C(=O)[C@H](C)C[C@H](C)C(=O)O)O4)O3)O[C@]3(O[C@@H]([C@H]4O[C@@](O)(CO)[C@H](C)C[C@H]4C)C[C@H]3C)[C@H]2C)O[C@H]1C (stereo partly specified)
active: [1] 7430 nM | [2] 3720 nM | [3] 1870 nM | [4] 1850 nM | [5] 2930 nM | [6] 2330 nM | [7] 20800 nM

CN(C)NC(=O)CCC(=O)O
inactive: [1] | [2]

C[C@]12CC[C@H](O)CC1=CC[C@H]1[C@H]3CCC(=O)[C@@]3(C)CC[C@@H]12
inactive: [10]

C[C@@H]1O[C@@H](O[C@@H]2C=C3CC[C@@H]4[C@@H](CC[C@]5(C)[C@H](c6ccc(=O)oc6)CC[C@@]45O)[C@@]3(C)CC2)[C@H](O)[C@H](O)[C@H]1O
active: [1] 4.7 nM | [3] 23.5 nM | [4] 52.2 nM | [5] 41.4 nM | [6] 58.5 nM | [7] 7.4 nM | [8] 26.1 nM | [9] 58.5 nM

COC1=CC(C)=C[C@@H](C)[C@@H](O)[C@@H](C)CC(C)=CC=C[C@H](OC)[C@H]([C@@H](C)[C@@H](O)[C@H](C)[C@@]2(O)C[C@@H](O)[C@H](C)[C@@H](C(C)C)O2)OC1=O
active: [1] 5.9 nM | [10] 41.8 nM | [3] 16600 nM
inactive: [4] | [7]

CC=C(C)C(=O)O[C@H]1C(C)=C2[C@@H]3OC(=O)[C@@](C)(O)[C@@]3(O)[C@@H](OC(=O)CCC)C[C@](C)(OC(C)=O)[C@@H]2[C@@H]1OC(=O)CCCCCCC
inactive: [4] | [7] | [8]
active: [1] 118 nM | [2] 1320 nM | [3] 209 nM

CCNC(=O)C[C@@H]1N=C(c2ccc(Cl)cc2)c2cc(OC)ccc2-n2c(C)nnc21
active: [1] 469 nM | [3] 5900 nM
inactive: [10]

Cc1[nH]nc2ccc(-c3cncc(OC[C@@H](N)Cc4c[nH]c5ccccc45)c3)cc12
active: [1] 2350 nM | [2] 14800 nM | [3] 2640 nM | [4] 1470 nM | [5] 4140 nM | [6] 2330 nM

CCOC(=O)c1c(C(C#N)=CN)c2ccc(Cl)c(Cl)c2n1C
inactive: [10]

Nc1c(Cl)c(Cl)c(Cl)c(Cl)c1Cl
inactive: [1] | [2] | [3]
